Compound activity: PubChem, National Center for Advancing Translational Sciences (NCATS)
Pf growth 96h: inhibits malaria parasite growth, 96 h; P. falciparum luciferase reporter growth, 96 h; Potency, µM (series often up to 28.7 µM), for inactives: top-dose activity change, negative = inhibition, actives largely listed as inhibitors; 320,000 compounds, 6.9% hits; note: % is set by controls: 0 for no effect and ±100 for the full control effect
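Two-generation exposure (96 h) targets delayed-death phenotype. Reporter parasites carrying integrated firefly luciferase, in red cells at 2% hematocrit and 0.05% parasitemia final, kept at 37 C, 5% CO2; luminescence loss indicates inhibition.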
Sm TGR block: S. mansoni TGR enzyme inhibition; Q962Y6; purified TGR, DTNB reduction, TNB absorbance 405 nm; Potency, µM (top dose mostly 114 µM), inactives show at the top dose activity change, negative = inhibition, actives largely listed as inhibitors; 360,000 compounds, 3% hits; AID 485364; note: % is set by controls: 0 for no effect and ±100 for the full control effect; nearly all actives have a fitted effect of over 60% in size
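First, TGR (20 nM dispensed) and NADPH were mixed with compound. Second, a 15 min room-temperature incubation followed. Third, further NADPH and then DTNB were added to start the reaction. Finally, TNB absorbance was monitored kinetically.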
Pf growth 48h: P. falciparum growth inhibition at 48 hours (one generation) | P. falciparum luciferase growth in erythrocytes, 48 h | Potency, µM (highest dose often 28.7 µM), for the others: at the top dose activity change, negative = inhibition, actives largely listed as inhibitors | 310,000 compounds, 5.9% hits; note: % is set by controls: 0 for no effect and ±100 for the full control effect
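Parasite viability was followed by luminescence of a genomically integrated firefly luciferase. Cultures held 0.1% parasitemia at 2% hematocrit (final), incubated under 5% CO2 at 37 C.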
NS1 inh: influenza NS1 inhibition. Potency, µM (highest dose often 46.1 µM), without a hit: at the highest dose activity, positive = more growth. 270,000 compounds, 0.4% hits; calls by dose curve; note: actives are rising curves; nearly all actives have a fitted effect of over 50% in size
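A cell-based growth assay was used: compounds that relieve NS1-induced slow growth of budding yeast raise OD600. Assay medium was yeast nitrogen base with ammonium sulphate and -URA supplement, pH 6.0, with 2% galactose.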
AMA1-RON2 inh: disrupts binding of P. falciparum AMA1 to RON2 | AlphaScreen AMA1-biotinylated RON2 peptide binding | Potency, µM (titrated, usually from 58.2 µM), without a hit: at the highest dose activity change, negative = inhibition, hits mostly inhibitors | 360,000 compounds, 0.2% hits | AID 720542;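 note: 0% = vehicle wells and -100% = peptide control; nearly all actives have a fitted effect of over 45% in size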
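AMA1 (3D7) with his tag at 25 nM final met compounds first, then biotinylated RON2 peptide at 25 nM; detection used donor plus acceptor beads, 10 µg/mL apiece, read by AlphaScreen after 30 min at room temperature.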
Numbers without * were called inactive; ? = inconclusive; nt = no result shown; [ ] = another dose, or the depositor's remark. An excerpt weighted towards active compounds, which were near 11% of everything screened. Unless noted, calls come from the whole dose curve; as a rule, active = well fitted curve in the direction sought with a large enough effect; inconclusive = small, poorly fitted or top-dose-only effect, or another doubt; inactive = no such curve, though single readings can be large; an effect the other way counts as inactive or inconclusive. Potency is the fitted concentration of half-maximal effect.

SMILES	Pf growth 96h	Sm TGR block	Pf growth 48h	NS1 inh	AMA1-RON2 inh
Cc1ccc2c(c1)C1CN(C)CCC1N2C(=S)NC(=O)c1ccc(Cl)cc1Cl (centres undefined)	5.9µM*	-1%	?	-5%	75%
Cc1ccc(-c2cc(C(=O)N3CCOCC3)c3ccccc3n2)o1	nt	nt	nt	nt	2%
Oc1cc(-c2ccncc2)cc2cccnc12	5.2µM*	-10%	?	nt	nt
COC/C=C/C1=CC2=CC(=O)C(C)(OC(=O)c3cnc4ccccc4n3)C(=O)C2=CN1CC(C)C (centres undefined)	nt	nt	nt	nt	-11%
CCCC[C@@H](CN[C@H](C)CNC)NCC1CCC(C(C)(C)C)CC1 (some centres undefined)	?	0%	?	-5%	104%
O=C(/C=C/c1cccc([N+](=O)[O-])c1)NC(=S)Nc1cccc(NC(=O)c2ccccc2Cl)c1	3%	8%	13µM*	25%	-4%[2.32 µM]
O=C(O)[C@@H]1[C@@H](C(=O)Nc2ncccn2)[C@@H]2C=C[C@@H]1O2	nt	nt	nt	-3%	nt
COc1ccccc1N=Cc1c(C)[nH]n(-c2ccc(C)cc2C)c1=O	15%	40µM*	5%	4%	25%
CCOC(=O)c1ccc(NC(=O)COc2ccc(S(=O)(=O)NC(C)CC)cc2)cc1 (centres undefined)	10µM*	1%	?	-15%	2%
Cc1onc(-c2c(F)cccc2Cl)c1C(=O)OCc1nnc(-c2ccccc2)o1	?	0%	?	nt	99%
COc1ccc(C2CC(c3ccc(OC)cc3)n3nc(NS(C)(=O)=O)nc3N2)cc1 (centres undefined)	0%	-1%	4%	6%	0%
O=C(Nc1ccccc1N1CCOCC1)c1cc(-c2ccncc2)nc2ccccc12	8.3µM*	-16%	?	nt	-1%
COc1ccc(Nc2cc(C(=O)NCc3ccccc3OC)c3ccccc3n2)cc1	nt	5%	nt	nt	nt
COc1ccccc1CCNC(=O)C(C)n1nc(C)c2c(C)n(-c3ccccc3)nc2c1=O (centres undefined)	12µM*	-3%	-12%	10%	-2%
Cc1ccc(-c2cc(C(=O)N(C)CC(=O)Nc3ccccc3Br)c3ccccc3n2)o1	?	16µM*	?	nt	3%
COc1cc(OC)cc(C2=NC3(CCC(C)CC3)NC2=S)c1 (centres undefined)	-7%	10%	10µM*	nt	50%
CC(=O)N1CCc2c(sc3c2c(=O)n(CCc2ccccc2)c(=O)n3Cc2cccc(C)c2)C1	nt	13%	nt	nt	nt
O=C(CNc1ccc(F)cc1)c1ccccc1	-22%	nt	?	-1%	-15%
O=C1NCCN(CC2CCN(CC3CCCC3)CC2)C1=O	nt	nt	nt	nt	-3%
CC1=C(C(=O)OCc2ccc3c(c2)OCO3)C(c2ccccc2OCc2ccccc2)NC(=O)N1 (centres undefined)	nt	-12%	10µM*	28%	-3%
CCN1C(=O)N(C(C)=O)C2C1N(C(C)=O)C(=O)N2C(C)=O (centres undefined)	61%	nt	1%	2%	-7%
COc1cccc(CN(C)C(=O)c2cc(-c3ccc(F)cc3)nc3ccccc23)c1	13µM*	2.2µM*	?	10%	10%
CCOC(=O)c1[nH]c(C)c(CCC(=O)N2CCN(c3cc(Cl)ccc3C)CC2)c1C	nt	-3%	nt	nt	nt
COc1ccc2[nH]c(=O)cc(C(=O)O)c2c1	?	-6%	12%	4%	22µM*
Cc1sc2nc(SCC(=O)N3CCCCC3)[nH]c(=O)c2c1C	0%	2%	-30%	-4%	-1%
SMILES	Pf growth 96h	Sm TGR block	Pf growth 48h	NS1 inh	AMA1-RON2 inh
CC(NC(=O)CCl)c1ccccc1Br (centres undefined)	1.5µM*	16µM*	1.5µM*	2%	2%
O=C(CN1C(=O)NC2(CCCCC2)C1=O)NCCc1ccc(Cl)cc1Cl	nt	nt	nt	nt	-3%
CCOC(=O)C1CCN(C(=O)Cn2c(=O)oc3cc(S(=O)(=O)N4CCCC4)ccc32)CC1	21%	-17%	-23%	-20%	-3%
O=S(=O)(c1ccc2nc(N3CCN(c4ccc(F)cc4)CC3)ccc2c1)N1CCCCC1	13µM*	-5%	3%	7%	?
O=C(CCCn1c(=S)[nH]c2ccccc2c1=O)NC1CCCC1	0.52µM*	9%	0%	3%	8%
COc1ccc2[nH]cc(C(=O)CCl)c2c1	-5%	2.8µM*	7%	-55%	-10%
Cc1cc(C)c(NC(=O)COc2cccnc2[N+](=O)[O-])c(C)c1	?	3%	0%	nt	-1%
O=C(NC(=O)c1ccc(F)cc1F)Nc1ccc(Cl)cc1	165%	5%	5.2µM*	-5%	-6%
COc1ccc(C)cc1NC(=O)Nc1ccccc1OCc1cc(=O)n2ccccc2n1	nt	0%	nt	nt	nt
Cc1ccc2oc3c(c(=O)c2c1)C(c1cccc(O)c1)N(CCCN1CCOCC1)C3=O (centres undefined)	nt	1%	nt	nt	nt
O=C(NCc1ccc2c(c1)OCO2)NC12CC3CC(CC(C3)C1)C2	-14%	1%	?	nt	-6%
O=C(c1ccc(Br)o1)N1CCN(Cc2ccc3c(c2)OCO3)CC1	?	?	0%	-2%	33%
Cc1cccc(C)c1OCC(=O)OCC(=O)Nc1ccc(Cl)cn1	-20%	7%	16%	nt	-1%
Cc1ccc(C(O)(CNCc2ccccc2)c2ccccc2)cc1 (centres undefined)	?	12%	?	-2%	-6%
CCCCNC(=S)Nc1cccc(S(=O)(=O)NC2=NCCC2)c1	-3%	40µM*	4%	nt	12%
CCCSc1nc(SCC(=O)NCc2ccccc2)c2c3c(sc2n1)COC(C)(CC)C3 (centres undefined)	15µM*	9%	?	1%	4%
COc1ccc(CC(=O)Nc2ccccc2N2CCCC2)cc1OC	-16%	-19%	?	10%	-3%
CCOC(=O)C1=C(CSc2nc3ccccc3s2)NC(=O)NC1c1cccc([N+](=O)[O-])c1 (centres undefined)	?	3%	5.9µM*	17%	-1%
CCc1nn(C(CC)C(=O)NCCCN2CC(C)CC(C)C2)c(=O)c2cc3oc(C)cc3n12 (centres undefined)	0.19µM*	7%	?	-12%	5%
COc1ccc(S(=O)(=O)NCCSCc2ccco2)cc1Cl	nt	32µM*	-1%	2%	28%
CSCCC(NC(=O)c1ccc(Cl)cc1Cl)C(=O)NCc1ccncc1 (centres undefined)	16%	1%	-19%	nt	-2%
Cc1ccc(C(=O)N/N=C/C=C/c2ccccc2)cc1	1.7µM*	15%	-30%	0%	66%
O=C(Nc1ccccc1)c1ccccc1NC(=O)C1CCCCC1	76%	4%	-24%	9%	-9%
O=c1sc(/C=N/Nc2ccccc2)c(Cl)n1Cc1ccccc1	?	7.9µM*	?	5%	-16%
COc1cc(/C=C/CN2CCC(CO)(CC3CCCCO3)CC2)ccc1O (centres undefined)	0%	13µM*	-5%	4%	-8%
